# USP28 inh: human USP28 deubiquitinase inhibition. 3% of 47,000 active. inhibition, % at 25 µM. AID 1645857. purified USP28, Ub-rhodamine cleavage fluorescence, 30 min
# USP30 block: human USP30 deubiquitinase inhibition; Q70CQ3; purified USP30, Ub-rhodamine cleavage fluorescence; inhibition, % at 25 µM; 5.3% of 47,000 active; AID 1645860
# USP17 block: blocks human USP17 ubiquitin-rhodamine cleavage; 6.5% of 47,000 active; A8MUK1; inhibition, % at 50 µM; purified USP17, Ub-rhodamine cleavage fluorescence, 3 h
# Starred values were filed as active, the others as inactive; x = not tested or not shown. Only some compounds are listed: those with a hit (about 11% of all), similar ones and a draw of the others. Rule as the data show it: active = inhibition above about 30%; inactive = the rest.
SMILES,USP28 inh,USP30 block,USP17 block
O=C(O)c1c(CNC2CCCCCC2)c2ccccc2n1Cc1cccc(F)c1,25.4,18.1,x
COc1ccc(CNC(=O)Cn2cnc(S(=O)(=O)N3CCCCC3)c2)cc1,4.8,10.3,1.3
Cc1cc(N)cc(C2CN(C(=O)c3ccc4c(c3)OCO4)CCO2)n1 (stereo unspecified),4.2,1.5,3.9
Cc1ccc(CNC(=O)c2ccccc2OCc2ccc(Cl)cc2)cc1,16.9,24.2,11.1
CS(=O)(=O)N1CCc2ccc(C(=O)Nc3ccc(F)cc3)cc21,-7.5,-27.2,33.1*
Cc1cc(F)ccc1S(=O)(=O)N1CCc2cc3ccccc3nc21,7.9,-14.4,4.9
COc1ccc(-c2cc3n(c(=N)c2C#N)CCc2cc4c(cc2-3)OCO4)cc1O,-36.8,-149.8,-13.9
Cc1cccc(NC(=O)CNC(=O)c2ccc(-c3noc(C4CCCC4)n3)cc2)c1C,1.8,34.6*,31.6*
O=C(c1ccc2cc[nH]c2c1)N1CCC(Nc2cccnc2)C1 (stereo unspecified),-14.1,-41.7,67.9*
COc1cc2cc(CNc3ccccc3)c(=O)n(CC(=O)Nc3cccc(Cl)c3)c2cc1OC,-213.5,-430.4,-143.5
O=C(Nc1cccc2ccccc12)C1CCCN(S(=O)(=O)Cc2ccccc2)C1 (stereo unspecified),7.4,23.3,72.5*
CC(=O)N1c2ccc(S(=O)(=O)N3CCC(C(=O)NCc4cccs4)CC3)cc2CC1C (stereo unspecified),0.9,2.5,-8.6
O=C(COc1ncnc2ccccc12)Nc1ccc(OCc2ccccc2)cc1,x,x,48.4*
CCCC(=O)O[C@H]1CC(C)=C2C(=O)C=C(C)[C@@H]2[C@H]2OC(=O)[C@@H](C)[C@@H]21,-1.8,16.3,5.0
O=C(Cn1c(=O)c2sccc2n(CC(=O)NCCC2=CCCCC2)c1=O)NCc1ccccc1Cl,x,x,47.6*
CCC1(c2ccccc2)NC(=O)N(CC(=O)N(C)Cc2ccccc2)C1=O (stereo unspecified),-11.5,-5.3,-1.4
O=C(c1ncccn1)N1CCCC(c2cncc(Oc3ccccc3)n2)C1 (stereo unspecified),-4.2,-1.3,1.7
COc1ccc(Cn2nnc(C(=O)N3CCSCC3)c2-n2cccc2)cc1,20.4,-40.6,33.4*
CC(C)=CCC/C(C)=C/COc1ccc(/C=C2\C(=O)N(O)[C@@H](C)C(=O)N2O)cc1,47.2*,33.4*,4.3
O=C(CCCCn1c(=O)c2ccccc2n(Cc2ccc(F)cc2Cl)c1=O)NC1CCN(Cc2ccccc2)CC1,-76.3,-227.0,-17.1
COc1ccc(N(CC(=O)Nc2cccc(C)c2C)S(=O)(=O)c2c(C)nn(C)c2C)cc1,-4.3,9.2,-4.6
COc1ccc(C)cc1NC(=O)C(NS(=O)(=O)c1cccc2cccnc12)C(C)C (stereo unspecified),-1.0,-7.3,3.3
CC(Nc1ncc(-c2ccc(OC(F)(F)F)cc2)cn1)c1ccccc1 (stereo unspecified),8.7,16.6,9.9
Cc1cc(C)cc(NC(=O)NC2CCN(c3nc4cccnc4n(C)c3=O)CC2)c1,-9.4,-28.2,-10.9
CCn1c(=O)c2nscc2n(CC(=O)Nc2ccc(C)cc2)c1=O,4.7,18.8,12.9
SMILES,USP28 inh,USP30 block,USP17 block
CCOc1ccc(N(CC(=O)NC2CCCCC2)C(=O)CCC(=O)Nc2ccccn2)cc1,2.7,18.0,2.8
COc1cc(C2CN3C(=O)CN(CCN4CCOCC4)C(=O)[C@]3(C)c3[nH]c4ccccc4c32)ccc1OC(C)C (stereo partly specified),-1.9,3.4,x
COc1ccccc1CNC(=O)Cc1cc(-c2ccc(Cl)cc2)on1,-18.0,-54.4,14.1
CCCc1cc(C2CCCN2C(=O)c2cc(-c3ccco3)on2)no1 (stereo unspecified),4.0,-36.0,46.8*
O=C(Cn1c(=O)[nH]c2c(-c3ccccc3)c[nH]c2c1=O)NCc1ccco1,x,x,44.9*
O=C(COc1ccc(Cl)cc1)NCc1nnc(SCC(=O)N2CCc3ccccc32)o1,2.6,39.6*,24.2
Cc1ccc(S(=O)(=O)N2CCc3nc(N4CCOCC4)[nH]c(=O)c3CC2)c(C)c1,1.5,0.5,3.2
CCC12CN3CC(C)(CN(C1)C31C(=O)N(C)c3ccccc31)C2=O (stereo unspecified),5.7,-15.9,7.4
O=C(c1ccc(F)cc1)N1CCc2cc(S(=O)(=O)N3CCCC3)ccc21,-2.5,-25.2,x
O=S(=O)(N1CCCC1)N1C[C@H]2CC(Oc3ccccc3)C[C@H]2C1 (stereo partly specified),-3.1,-14.0,-1.2
CCOC(=O)C1CCCN(C(=O)c2ccc(CNS(=O)(=O)c3ccc(F)cc3)cc2)C1 (stereo unspecified),6.0,23.0,1.0
COc1ccc(CCNC(=O)CCCn2c(SCC(=O)NCc3ccco3)nc3ccccc3c2=O)cc1OC,0.3,40.6*,32.7*
O=C(NCCc1ccc(Cl)cc1)C1CCCN(S(=O)(=O)N2CCCCC2)C1 (stereo unspecified),0.0,-11.3,2.1
Cc1ccc2[nH]c3c(=O)n(CCC4=CCCCC4)cnc3c2c1,4.7,9.7,15.3
COc1ccc(Cn2nccc2NC(=O)C(C)Oc2ccc(C)c(C)c2)cc1 (stereo unspecified),x,x,62.8*

# Bioassay records: PubChem BioAssay, Buhrlage Lab, Dana-Farber Cancer Institute and Novartis Institutes for BioMedical Research (Cambridge, Mass)
